A selection: hits, their analogues and other compounds. The true share with any hit is near 0.9%.
PPARg SRC2 recr = agonists of PPARg-SRC-2 recruitment, primary screen, biochemical, HTS. Peroxisome proliferator-activated receptor gamma (Homo sapiens), P37231. PPARgamma LBD-SRC-2 recruitment. activation, % at 8 µM. 200,000 compounds, 0.34% hits. AID 1032, 2008; in the data active means activation above about 22%;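 further: 0% = vehicle and 100% = reference agonist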
Target sequence (P37231 whole entry, looked up, the tested form may be a part): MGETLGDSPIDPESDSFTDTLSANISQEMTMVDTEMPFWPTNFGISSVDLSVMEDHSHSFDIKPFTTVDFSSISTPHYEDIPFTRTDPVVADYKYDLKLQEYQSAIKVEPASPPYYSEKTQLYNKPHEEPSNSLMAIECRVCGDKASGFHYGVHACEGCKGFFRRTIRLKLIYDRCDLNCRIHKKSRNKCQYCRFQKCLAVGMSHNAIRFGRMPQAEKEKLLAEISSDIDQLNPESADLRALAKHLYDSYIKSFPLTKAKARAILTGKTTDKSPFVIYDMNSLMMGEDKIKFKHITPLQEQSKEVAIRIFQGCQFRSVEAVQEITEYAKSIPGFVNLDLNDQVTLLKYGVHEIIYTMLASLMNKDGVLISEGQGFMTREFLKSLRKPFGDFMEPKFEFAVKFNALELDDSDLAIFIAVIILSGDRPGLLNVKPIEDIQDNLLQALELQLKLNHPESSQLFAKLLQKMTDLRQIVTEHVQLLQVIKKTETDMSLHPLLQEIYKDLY
SRC3 TRFRET art = TR-FRET detection interference compounds, artefact control for PPARgamma SRC-3 recruitment agonists, biochemical, TR-FRET ratio; AID 1048, 2008; 99,000 compounds, 0.39% hits; TR-FRET artefact counter-screen, PPARgamma/SRC-3 format; hits give high values; TR-FRET ratio at 8 µM
SRC1 TRFRET art = TR-FRET detection interference compounds, primary screen, artefact control for PPARgamma SRC-1 recruitment agonists, biochemical, TR-FRET emission ratio. TR-FRET detection artefact counter-screen; hits give high values. TR-FRET ratio at 8 µM. 99,000 compounds, 0.34% hits; in the data active means TR-FRET ratio above about 2300
PPARg SRC-1 ag = PPARgamma agonists recruiting SRC-1 coactivator, primary screen, biochemical | PPARgamma-SRC-1 coactivator recruitment biochemical assay | activation, % at 8 µM | 200,000 compounds, 0.41% hits | AID 631, 2007; in the data active means activation above about 19%;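 further: 0% = DMSO and 100% = reference agonist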
SRC2 TRFRET art = TR-FRET signal artefacts, primary screen, artefact control for PPARgamma SRC-2 agonist project, biochemical; TR-FRET artefact counter-screen; hits give high values; TR-FRET ratio at 8 µM; 200,000 compounds, 0.4% hits
PPARg SRC3 recr = PPARgamma agonists recruiting SRC-3 coactivator, primary screen, biochemical | Peroxisome proliferator-activated receptor gamma (Homo sapiens), P37231 | biochemical PPARgamma/SRC-3 coactivator recruitment assay | activation, % at 8 µM | 200,000 compounds, 0.26% hits | AID 731, 2007; in the data active means activation above about 23%;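 further: 0% = DMSO and 100% = reference agonist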
Active calls of the source: *. Unless noted, no stated cut-off is given here; in the data, active means TR-FRET ratio above about 2000; inactive means the rest.

CC(C)(C)c1ccccc1NC(=O)c1c(O)c2cccc3c2n(c1=O)CC3 was read as PPARg SRC2 recr 1.4, SRC3 TRFRET art 2335*, SRC1 TRFRET art 1835, PPARg SRC-1 ag -7.9, SRC2 TRFRET art 1499 and PPARg SRC3 recr -1.3.
N#Cc1cc2c(nc1SCc1ccccc1)CCC2 was read as PPARg SRC2 recr 12.8, PPARg SRC-1 ag 85.1*, SRC2 TRFRET art 1654 and PPARg SRC3 recr 7.8.
Screening CCOc1ccc(N/C=C/C(=O)c2ccc3ccccc3c2)c([N+](=O)[O-])c1 returned PPARg SRC2 recr -2.6, PPARg SRC-1 ag -6.4, SRC2 TRFRET art 1478 and PPARg SRC3 recr -1.2.
Screening CCS(=O)(=O)N1CCN(c2nc(-c3ccccc3)cs2)CC1 returned PPARg SRC2 recr 5.3, SRC3 TRFRET art 2121*, SRC1 TRFRET art 1774, PPARg SRC-1 ag 8.9, SRC2 TRFRET art 1453 and PPARg SRC3 recr 10.1.
`CC(=O)CSc1nc(N)c(C#N)c(-c2cccs2)c1C#N` gave PPARg SRC2 recr -1.9, PPARg SRC-1 ag 1.0, SRC2 TRFRET art 1500 and PPARg SRC3 recr -3.6.
For CCN(CC)CCn1c(NC(=O)c2ccc(Cl)cc2)nc2ccccc21 the results were PPARg SRC2 recr 153.1*, PPARg SRC-1 ag -4.7, SRC2 TRFRET art 4842* and PPARg SRC3 recr 1.1.
O=C(CSc1ccc(-c2ccccc2)nn1)c1cccs1 was read as PPARg SRC2 recr 7.3, SRC3 TRFRET art 1646, SRC1 TRFRET art 1739, PPARg SRC-1 ag -2.9, SRC2 TRFRET art 1579 and PPARg SRC3 recr 1.2.
For CSc1nc(N)nc(SCC(=O)C23CC4CC(CC(C4)C2)C3)c1C#N the results were PPARg SRC2 recr 4.5, PPARg SRC-1 ag 2.0, SRC2 TRFRET art 1593 and PPARg SRC3 recr 13.4.
For CC(C)CNC(=O)COC(=O)c1n[nH]c2ccccc12 the results were PPARg SRC2 recr -4.9, SRC3 TRFRET art 1508, SRC1 TRFRET art 1935, PPARg SRC-1 ag 1.8, SRC2 TRFRET art 1616 and PPARg SRC3 recr -2.6.
For O=C(c1ccc(Cn2c(=S)[nH]c3ccc(N4CCOCC4)cc3c2=O)cc1)N1CCC(N2CCCCC2)CC1 the results were PPARg SRC2 recr 6.1, SRC3 TRFRET art 1537, SRC1 TRFRET art 2026, PPARg SRC-1 ag 1.8, SRC2 TRFRET art 1561 and PPARg SRC3 recr 2.3.
For COc1ccccc1NC(=O)CSc1c2c(nc3ccccc13)CCC2 the results were PPARg SRC2 recr -0.7, SRC3 TRFRET art 1720, SRC1 TRFRET art 1829, PPARg SRC-1 ag 2.9, SRC2 TRFRET art 1565 and PPARg SRC3 recr -0.1.
Screening Cc1ccc(-c2nnc(NC3CCCCC3)c3ccccc23)cc1S(=O)(=O)N1CCN(C)CC1 returned PPARg SRC2 recr 4.7, PPARg SRC-1 ag 2.3, SRC2 TRFRET art 1505 and PPARg SRC3 recr -1.0.
For COc1ccc(OC)c(C(=O)COC(=O)c2cc(C)oc2C)c1 the results were PPARg SRC2 recr -2.1, PPARg SRC-1 ag 1.6, SRC2 TRFRET art 1514 and PPARg SRC3 recr -3.5.
Cc1nc(N)sc1C(=O)Nc1ccccc1 was read as PPARg SRC2 recr -4.0, PPARg SRC-1 ag 1.5, SRC2 TRFRET art 1547 and PPARg SRC3 recr 3.6.
Screening Cc1ccc(NC(=O)CSc2nnc(-c3ccc(S(=O)(=O)N4CCCC4)cc3)o2)cc1C returned PPARg SRC2 recr -11.1, PPARg SRC-1 ag 20.9*, SRC2 TRFRET art 1464 and PPARg SRC3 recr 0.8.
Cc1cc(=O)c2cc(Cl)ccc2[nH]1 was read as PPARg SRC2 recr -2.7, PPARg SRC-1 ag 5.5, SRC2 TRFRET art 1770 and PPARg SRC3 recr 6.0.
For COc1ccc(C2=NN(C(=O)CN3CCCCC3)C(c3ccc(C)cc3)C2)cc1 (configuration not stated) the results were PPARg SRC2 recr 1.4, SRC3 TRFRET art 1434, SRC1 TRFRET art 1708, PPARg SRC-1 ag 1.8, SRC2 TRFRET art 1498 and PPARg SRC3 recr 1.3.
For O=C(Nc1nc(-c2ccccc2)nc2ccccc12)c1ccc(F)cc1 the results were PPARg SRC2 recr 10.8, SRC3 TRFRET art 2774*, SRC1 TRFRET art 1991, PPARg SRC-1 ag -0.8, SRC2 TRFRET art 1915 and PPARg SRC3 recr 34.4*.
COCc1c(C(=O)OC)nnn1-c1ccccc1 was read as PPARg SRC2 recr -3.5, PPARg SRC-1 ag 94.1*, SRC2 TRFRET art 1401 and PPARg SRC3 recr 12.3.
CC(C)c1nnc(NC(=O)c2cccc(NC(=O)C(F)(F)F)c2)s1 was read as PPARg SRC2 recr 7.0, SRC3 TRFRET art 1623, SRC1 TRFRET art 1816, PPARg SRC-1 ag 3.9, SRC2 TRFRET art 1976* and PPARg SRC3 recr 3.7.
`O=C(N/N=C/c1cn(-c2ccccc2)nc1-c1cccnc1)c1cccnc1` gave PPARg SRC2 recr 10.3, SRC3 TRFRET art 1612, SRC1 TRFRET art 2335*, PPARg SRC-1 ag 18.1, SRC2 TRFRET art 1628 and PPARg SRC3 recr 2.9.
`COc1ccc2sc(/C=C/c3ccccc3O)[n+](C)c2c1` gave PPARg SRC2 recr 8.0, SRC3 TRFRET art 1734, SRC1 TRFRET art 2090, PPARg SRC-1 ag 8.0, SRC2 TRFRET art 1567 and PPARg SRC3 recr 10.6.
O=C(Nc1nc(-c2cccs2)cs1)c1ccc(S(=O)(=O)N2CCCC2)cc1 was read as PPARg SRC2 recr -0.1, PPARg SRC-1 ag -5.1, SRC2 TRFRET art 2064* and PPARg SRC3 recr 4.2.
COCCn1c(=NC(=O)c2cc(-c3cccs3)nc3ccccc23)sc2cc(S(N)(=O)=O)ccc21 was read as PPARg SRC2 recr 3.0, SRC3 TRFRET art 1939, SRC1 TRFRET art 1979, PPARg SRC-1 ag 5.2, SRC2 TRFRET art 1698 and PPARg SRC3 recr 1.5.
Screening CCNC(=S)N=Nc1c(O)[nH]c2ccc([N+](=O)[O-])cc12 returned PPARg SRC2 recr 11.1, SRC3 TRFRET art 1665, SRC1 TRFRET art 2171, PPARg SRC-1 ag 8.0, SRC2 TRFRET art 1982* and PPARg SRC3 recr 0.2.
For O=C(NC(=S)Nc1ccccc1)c1ccc(Br)o1 the results were PPARg SRC2 recr 7.8, SRC3 TRFRET art 1864, SRC1 TRFRET art 1954, PPARg SRC-1 ag 22.2*, SRC2 TRFRET art 1845 and PPARg SRC3 recr 4.7.
Screening COc1ccccc1OCc1nc2ccccc2[nH]1 returned PPARg SRC2 recr 23.3*, PPARg SRC-1 ag -3.3, SRC2 TRFRET art 1592 and PPARg SRC3 recr -6.0.
Screening O=C(Nc1ccc2nc(-c3cccs3)[nH]c2c1)c1cccs1 returned PPARg SRC2 recr -0.9, PPARg SRC-1 ag -2.1, SRC2 TRFRET art 1449 and PPARg SRC3 recr 0.8.
